Compounds with a hit are over-represented: about 2.6% of the library has one in this group of screens.
TGFb inhibitor: blocks TGF-b signaling | HepG2 CAGA-GFP TGF-b/SMAD3 reporter, GFP fluorescence, 18 h; TGF-beta stimulated, 500 pg/mL final | Potency, µM (series often up to 46.1 µM), inactives show at the top dose activity, negative = inhibition, most hits filed as inhibitors | 410,000 compounds, 1.2% hits; also: potency is read from the fitted curve at half-maximal effect; % is scaled to controls: 0 for no effect and ±100 for the full control effect; nearly all actives have a fitted effect of over 65% in size
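TGF-beta reporter screen: HEPG2 CAGA-GFP, 1% FBS, 500 pg/mL TGF-beta final, 18 h; per-cell GFP summed per well; curves fitted and categorized by class.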
Giardia kill: kills Giardia lamblia; activity change, % at 7.66 µM, hits read low; Giardia lamblia trophozoite viability; 340,000 compounds, 0.15% hits; in the data active = activity change below about -80%; inconclusive = between about -30% and that limit;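 also: parasites exposed to compound for two days anaerobically before the ATP read; % is scaled to controls: 0 for no effect and ±100 for the full control effect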
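Each well holds 100 Giardia trophozoites and compound. After two days (48 hrs) at 37 deg C in anaerobic conditions, ATP is quantified by luminescence.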
ATXN viability: viability counter-screen for ATXN expression inhibitors. S2 cells (HEK-293 line with an ATXN2-luciferase reporter) viability, CellTiter-Fluor protease fluorescence, 24 h. Potency, µM (titrated, usually from 56.7 µM), hits mostly cytotoxic. 400,000 compounds, 0.49% hits; also: potency is read from the fitted curve at half-maximal effect; nearly all actives have a fitted effect of over 40% in size
uPA surface inh: inhibitors of cell surface uPA generation; Potency, µM (doses to about 38.3 µM), for the others: top-dose activity change, negative = inhibition, most hits filed as inhibitors; 330,000 compounds, 0.31% hits; cell surface uPA generation assay, qHTS; AID 540303; active = well fitted inhibition curve with a large enough effect; inconclusive = small, poorly fitted or top-dose-only effect; inactive = no such curve, though single readings can be large or run the other way; tested in mouse RAW 264.7 cells; also: potency is read from the fitted curve at half-maximal effect; % is scaled to controls: 0 for no effect and ±100 for the full control effect; nearly all actives have a fitted effect of over 55% in size
ATXN2 expr inh: inhibitors of ATXN2 expression; HEK-293 ATXN2-luciferase reporter, luminescence, 24 h; Potency, µM (highest dose often 57 µM), for the others: at the top dose activity change, negative = inhibition, most hits filed as inhibitors; 360,000 compounds, 0.72% hits; AID 1745845; also: potency is read from the fitted curve at half-maximal effect; % is scaled to controls: 0 for no effect and ±100 for the full control effect; nearly all actives have a fitted effect of over 55% in size
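ATXN2-luciferase reporter cells (luciferase flanked by upstream and downstream ATXN2 gene portions) were treated 24 h at 37 °C with compounds at up to 57 uM. SteadyGlo luminescence gave expression; GF-AFC fluorescence gave viability.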
HepG2 tox: HepG2 cytotoxicity, counter-screen for TGF-b inhibitors. HepG2 CAGA-GFP viability, ATP luminescence, 18 h. Potency, µM (doses to about 46.1 µM), for inactives: top-dose activity change, negative = cytotoxicity, hits mostly cytotoxic. 410,000 compounds, 0.76% hits. AID 588856; also: potency is read from the fitted curve at half-maximal effect
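CellTiter-Glo luminescence gave cytotoxicity after 18 hours at 37 degrees C. The cells were HepG2 CAGA-GFP in 1% FBS DMEM, stimulated with 500 pg/mL TGF-beta after compound addition. %Activity was normalised to no-cell wells (complete cell-killing) and DMSO (no toxicity), and curves were fitted and classified.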
Starred values were filed as active, the others as inactive; i = inactive; ? = inconclusive; / = no result given; ! = not confirmed by another sample. Unless noted, calls follow the shape of the dose curve; as a rule, active = well fitted curve in the direction sought with a large enough effect; inconclusive = small, poorly fitted or top-dose-only effect, or another doubt; inactive = no such curve, though single readings can be large; an effect the other way counts as inactive or inconclusive.

SMILES | TGFb inhibitor | Giardia kill | ATXN viability | uPA surface inh | ATXN2 expr inh | HepG2 tox
CCN(CC)c1ccc2cc(NC(=O)CCC(=O)O)c(=O)oc2c1 | 11.6% | -25.4 | / | ? | 7.94µM* | -27.1%
COc1cccc(CN2CCC(n3cc(C(=O)N4CCCCC4)nn3)CC2)c1OC | / | / | i | / | / | /
CCCCCc1cc(=O)oc2c(C(CCN3CCCCC3)c3ccc(OC)cc3)c(OC)cc(OC)c12 (stereo not given) | ? | 16.7 | 31.6µM* | ? | ? | 11.2µM*!
CC1CCN(c2nc3ccc(C(=O)O)cc3s2)CC1 | -3.5% | -29.1 | i | -4.9% | 2.24µM* | 4.9%
Cc1nnc(N/N=C/c2cccc(OCc3ccc(Cl)c(Cl)c3)c2)n1N | 22.4µM* | -14.2 | ? | ? | 11.0% | -103.7%
Cc1cc(C(=O)NCC2CCC3(CCN(Cc4cccc(F)c4F)CC3)O2)n(C)n1 (stereo not given) | / | / | i | / | / | /
CC(=O)C(=Cc1cccc(C#N)c1)C(=O)c1ccccc1 | ? | / | i | / | ? | -44.1%
O=C1C(=Cc2ccncc2)CCCc2ccccc21 | -25.1% | / | i | / | / | -16.8%
CCOc1ccc(Nc2cc(C)c3ccccc3n2)cc1 | ? | 1.6 | i | -0.4% | 13.7% | -38.3%
CCCCOc1ccc(CC(=O)NOC)cc1 | -7.7% | / | / | / | / | 0.3%
CCCCCCSc1ccc(-c2nc3ccc(C)cn3c2NCCCC)cc1OC | / | / | 28.2µM* | / | 0.0% | /
CCCCOC(=O)c1ccc(NC(=O)c2ccc3c(c2)CCN3S(=O)(=O)c2ccccc2)cc1 | -1.4% | / | / | / | / | -11.4%
O=C(c1ccccc1)c1sc(Nc2ccc3c(c2)OCO3)nc1-c1ccccc1 | ? | / | / | / | ? | 3.9%
O=C(O)c1ccc2nc(-c3ccccc3)sc2c1 | -3.2% | -4.9 | i | -2.6% | 8.91µM* | -0.7%
Cc1cc(NC(=O)CCNS(=O)(=O)c2cc(Br)cnc2N)ccc1Br | 11.2µM* | -1.0 | i | 5.9% | -16.9% | -36.7%
O=S(=O)(c1cccc2cnccc12)N1CCCNCC1 | 8.3% | 16.2 | i | -29.3% | 25.1µM*! | -24.1%
COc1cccc(CN2CCN(Cc3cc4ccccc4[nH]3)CC2CCO)c1 (stereo not given) | 22.4µM* | -6.4 | i | 2.3% | / | 17.3%
COCCN1CCN(C(=O)c2cnn(-c3nccc(-c4ccccc4OC)n3)c2-c2ccco2)CC1 | / | / | i | / | / | /
CCc1nnc(SCC(=O)Nc2ccc(OC)c(OC)c2)c2cc3occc3n12 | 6.6% | / | / | / | / | -20.2%
O=S(=O)(NCc1c(Cl)cccc1Oc1ccccc1)c1ccc(F)cc1 | 11.2µM* | -3.2 | i | 9.6% | / | -45.0%
O=C(N/N=C/c1c[nH]c2ccccc12)c1cc(-c2ccc3ccccc3c2)n[nH]1 | 15.8µM* | 24.3 | ? | -7.7% | 27.1% | -38.7%
O=S1(=O)CCO[C@H]2CCCC[C@@H]2N1Cc1ccc(Cl)cc1 | -23.7% | / | / | / | / | -20.1%
C(=C\c1ccnc2ccccc12)/c1ccc2ccccc2n1 | ? | / | / | / | / | -57.8%
CC(C)(C)NCC(=Cc1ccccc1)C(=O)c1ccccc1 | 8.91µM* | 2.6 | 10.6µM* | -10.1% | 8.44µM* | -100.0%
Cc1cc(C(=O)NCC2CCC3(CCN(Cc4ccc5ccccc5c4)CC3)O2)n(C)n1 (stereo not given) | / | / | i | / | / | /
CN(CCO)C(=O)c1cn(C2CCN(Cc3c(F)cccc3Cl)CC2)nn1 | / | / | i | / | / | /
CN(Cc1ccccc1)/[N+]([O-])=N/Oc1ccc([N+](=O)[O-])cc1[N+](=O)[O-] | ? | / | / | / | / | -95.0%
COC(=O)C(=Cc1ccccc1[N+](=O)[O-])C(=O)OC | ? | 12.2 | 15.8µM* | ? | / | -41.3%
O=C(NC1CCCCC1)N1CCN(C2CCCCC2)CC1 | -4.3% | 51.7 | i | / | -10.7% | -39.1%

Assay outcomes: PubChem BioAssay, National Center for Advancing Translational Sciences (NCATS)
